CYP2C9 act: CYP2C9 (human) activation; P11712; recombinant CYP2C9, luciferin-H conversion, luminescence; stronger effect = higher value; factor 1 = untreated enzyme, 0 = blocked; activation factor at 5 µM; hit rate 1.4% among 96,000; AID 1024;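 active = activation factor of 2 or more for CYP2C9 at a 5 µM dose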;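 note: 0 = sulfaphenazole-blocked wells and 1 = vehicle-only wells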
CYP2C19 act: cytochrome P450 2C19 (human) activation | P33261 | recombinant CYP2C19, luciferin-H EGE luminescence; stronger effect = higher value; 0 = fully inhibited enzyme, 1 = untreated enzyme | activation factor at 5 µM | 96,000 tested, under 10 active;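 active = activation factor of at least 2 at 5 µM in the primary screen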;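 note: 0 = wells with 2.5 mM tranylcypromine and 1 = vehicle-only wells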
Target sequence (P33261 whole entry, looked up): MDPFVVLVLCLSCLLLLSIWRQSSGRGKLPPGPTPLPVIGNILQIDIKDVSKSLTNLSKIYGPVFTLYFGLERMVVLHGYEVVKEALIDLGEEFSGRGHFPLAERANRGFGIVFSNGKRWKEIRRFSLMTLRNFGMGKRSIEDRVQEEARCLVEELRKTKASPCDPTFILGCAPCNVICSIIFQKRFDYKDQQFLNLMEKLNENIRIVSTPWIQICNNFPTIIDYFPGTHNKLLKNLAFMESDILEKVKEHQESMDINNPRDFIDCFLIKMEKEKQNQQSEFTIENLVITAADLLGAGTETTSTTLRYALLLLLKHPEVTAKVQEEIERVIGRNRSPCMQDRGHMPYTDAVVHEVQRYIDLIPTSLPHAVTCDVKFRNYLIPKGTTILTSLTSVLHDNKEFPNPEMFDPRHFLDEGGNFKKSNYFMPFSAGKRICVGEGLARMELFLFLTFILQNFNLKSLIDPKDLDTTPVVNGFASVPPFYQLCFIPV
Cav3 T inh: human Cav3.2 channel inhibition, primary screen; O95180; Cav3.2-expressing cells, Fluo-4 calcium fluorescence FDSS; stronger effect = lower value; B-score at 10 µM; hit rate 4% among 100,000;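 active = single-dose well whose peak fluorescence ratio is a statistical outlier from its plate by either plate-standardised score or position-corrected B-score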
CYP2C19 inh: inhibitors of human CYP2C19; P33261; CYP2C19 Supersomes, luciferin-H EGE luminescence, 30 min; inhibition, % at 5 µM; hit rate 21% among 96,000; AID 778;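 active = CYP2C19 inhibition above a set limit at 5 µM in the primary screen, cut at about 50% in these data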;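 note: plate controls were negative control wells for no effect and 2.5 mM tranylcypromine positive control for full effect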
CYP2C9 inh: inhibitors of human CYP2C9. CYP2C9 Supersomes, luciferin-H conversion, luminescence. hit rate 20% among 96,000. P11712. inhibition, % at 5 µM;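 active = blocking of liver enzyme CYP2C9 beyond about 50% at 5 µM, limit read from the data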
* hit, by the source's call; . = no result given. Sampled rows, rich in hits. Any-hit rate of the full collection: about 27%.

SMILES | CYP2C9 act | CYP2C19 act | Cav3 T inh | CYP2C19 inh | CYP2C9 inh
COc1cccc(C2=NN(C(=O)c3ccccc3)C(O)(C(F)(F)F)C2)c1 (stereo not given) | 0.1 | 0.1 | . | 89* | 92*
Brc1ccc(CSc2nnc(-c3ccccn3)n2Cc2ccco2)cc1 | 0.1 | 0.5 | -5.1* | 48 | 87*
CC1CCN(S(=O)(=O)c2ccc3c(c2)CCN3C(=O)CCC(=O)O)CC1 | 1.2 | 0.9 | 0.48 | 7 | -17
O=C(Nc1ccccc1)N(C1=NCCCCS1)c1cccc2ccccc12 | 0.8 | 0.4 | 0.11 | 61* | 20
CC(=O)Nc1ccc(S(=O)(=O)N(C)CC(=O)NC2=NCCS2)cc1 | 0.9 | 1.2 | . | -18 | 14
CCOC(=O)c1ccc(S(=O)(=O)Nc2ccccc2-c2nnn(CC)n2)cc1 | 0 | 0 | -1.5 | 99* | 96*
CCOC(=O)c1cc(C#N)c(Oc2cccc(C(F)(F)F)c2)nc1-c1ccccc1 | 0.7 | 0.9 | -4.5* | 13 | 29
COc1ccc(/C=C/C(=O)N(C(C)C)C(C)C)cc1Br | 1.1 | 0.4 | -0.33 | 60* | -12
CCOc1ccc(Cl)cc1S(=O)(=O)N1CCCC1 | 2.2* | 0.5 | -0.37 | 53* | -117
N#CCSc1nnc(Cc2cccc3ccccc23)n1C1CCCCC1 | 0.6 | 0.4 | -5.7* | 57* | 45
C=C(C)COc1ccc(-c2nc(N)ncc2Oc2ccc(OC)cc2)c(O)c1 | 0.8 | 0.8 | . | 19 | 22
O=C(CN1C(=O)C2C3C=CC(C3)C2C1=O)Nc1nc2ccccc2[nH]1 (stereo not given) | 0.9 | 1 | -1.1 | -2 | 7
N#Cc1cccc(NC(=O)CSc2ccc3c4c(cccc24)C(=O)c2ccccc2-3)c1 | 0.3 | 0.7 | -5.6* | 30 | 74*
COc1ccc(S(=O)(=O)N(C)CC(=O)N2CCCCC2)cc1Cl | 1.7 | 0.5 | 0.87 | 48 | -68
Cc1c(C2Nc3ccccc3C(=O)N2O)cnn1C (stereo not given) | . | . | -0.32 | . | .
O=C(Cc1ccccc1)N[C@@H](Cc1ccc(O)cc1)C(=O)O | . | . | -0.11 | . | .
CC(=O)c1cccc(NS(=O)(=O)c2ccc(N/C=C\C(=O)c3ccc(C)cc3)cc2)c1 | 0.4 | 0.8 | -0.44 | 15 | 65*
CCOC(=O)c1cccc(NC(=O)CSc2nnnn2CC)c1 | 0.2 | 0.4 | 0.37 | 55* | 83*
CCCOc1ccc(N2C(=O)CC(NCc3ccncc3)C2=O)cc1 (stereo not given) | 0.3 | 0.3 | 0.16 | 68* | 67*
Clc1ccccc1CNc1ncnc2nc[nH]c12 | 1.1 | 1 | -1.1 | 4 | -14
Cc1ccc(C(=O)C2CCN(CC(=O)Nc3ccc(N(C)C)cc3)CC2)cc1 | 0.6 | 0.8 | -0.36 | 15 | 39
Cc1nc(NCc2ccco2)c2oc3ccccc3c2n1 | 0.4 | 0.2 | . | 77* | 63*
N#CC1=C2SCC(O)(c3ccccc3)N2C(=O)CC1c1ccccc1 (stereo not given) | 0 | 0 | -3.1 | 98* | 99*
O=S(=O)(Cc1ccccc1Cl)N1CCN(Cc2ccc3c(c2)OCO3)CC1 | 1.1 | 0.1 | -1.9 | 94* | -8
COc1cc(C(=O)NCCOc2ccccc2)c(Br)c(OC)c1OC | 0.8 | 0.3 | 0.05 | 65* | 21
SMILES | CYP2C9 act | CYP2C19 act | Cav3 T inh | CYP2C19 inh | CYP2C9 inh
CC(C)CNC(=S)NNC(=O)c1ccco1 | . | . | 0.022 | . | .
O=C(NCCCN1CCOCC1)c1cc2c(s1)CSC2 | 1.1 | 0.9 | 1.5 | 11 | -11
COc1ccc(-n2c(C)nc(=O)c(-c3ccccc3)c2C)cc1 | . | . | -0.018 | . | .
Cc1cc(C)nc(SCC(=O)NC2=NN=C(c3ccc(Br)cc3)CS2)n1 | 2.1* | 0.9 | 0.37 | 9 | -106
COc1ccc(CCN2C(=O)C3C4CC(C5C(C(=O)N/N=C\c6ccc(Cl)cc6)=NOC45)C3C2=O)cc1OC (stereo not given) | 0.5 | 0.8 | -1.4 | 20 | 49
COc1cc(/C=C2\SC(c3ccc(C)cc3)=NC2=O)cc(OC)c1OC | 0.4 | 0.8 | -0.99 | 22 | 63*
COc1cccc(NC(=O)CSc2ncnc3c2cnn3Cc2ccccc2)c1 | 0.8 | 1.2 | 0.86 | -16 | 19
COc1ccc(NC(=O)CSc2nc3ccccc3c(=O)n2CCCN2CCCCC2)c(OC)c1 | 0.8 | 0.4 | -0.23 | 64* | 16
COc1cccc2c1OC[C@@H](CO)[C@H]2N(C)C(=O)Nc1ccc(Cl)cc1 | 0.8 | 0.9 | -0.26 | 14 | 20
c1ccc(-c2ccc(OCCOCCn3cncn3)cc2)cc1 | 0.3 | 0.1 | 0.53 | 95* | 67*
Cc1nc(-c2ccccc2)sc1C1(C)CC(c2cccc([N+](=O)[O-])c2)=NO1 (stereo not given) | . | . | 0.081 | . | .
Cc1cc(C)c(NC(=O)C2CC(=O)N(c3ccc4c(c3)OCCO4)C2)c(C)c1 (stereo not given) | 0.8 | 0.8 | -0.026 | 16 | 20
C=CCc1cc(C=O)cc(OC)c1OCc1c(Cl)cccc1Cl | 0.6 | 0.9 | -1.1 | 7 | 39
C=CCC1CCCCC12NC(=O)NC2=O (stereo not given) | 1.2 | 1.1 | -0.55 | -7 | -17
CCc1ccc(-c2nc(CN3CCC(C(=O)NCc4ccc(F)cc4)CC3)c(C)o2)cc1 | 0.9 | 1 | -7.3* | 0 | 6
COc1ccccc1N1CCN(CCC(=O)Nc2ccc3c(c2)OCO3)CC1 | 0.4 | 0.5 | -1.9 | 54* | 65*
COc1ccc(S(=O)(=O)N2CCCC2C(=O)Nn2cnnc2)cc1 (stereo not given) | 1.1 | 0.9 | 1.1 | 7 | -7
CCCOC(=O)c1ccc(NC(=O)c2cc(OC)c(OC)c(OC)c2Br)cc1 | 0.3 | 0.3 | . | 74* | 65*
COc1ccc(CCNC(=O)Cn2cnc3c(cnn3-c3ccccc3Cl)c2=O)cc1OC | 1 | 0.9 | 1.3 | 14 | 4
COCCNC(=O)c1onc(CCl)c1C(=O)OC | 1.1 | 0.8 | 1.2 | 17 | -12
Oc1cccc(Nc2nc(NCC3CCCO3)c3ccccc3n2)c1 (stereo not given) | 0.4 | 0.5 | -0.87 | 51* | 60*
COC(=O)c1nn(-c2ccccc2)c(-c2ccccc2)c1C(=O)c1ccccc1 | 0.6 | 0.7 | -7.8* | 34 | 43
CCc1ccc2oc(=O)cc(CN3CCC(C)CC3)c2c1 | 0.7 | 0.7 | . | 25 | 26
CC(=O)C1C(c2ccccc2OC(F)F)NC(=O)NC1(O)C(F)(F)F (stereo not given) | 0.9 | 1 | . | 1 | 14
CCc1cc2cccc(C)c2nc1SCC(=O)c1ccc(NC(C)=O)cc1 | 0.2 | 1 | 1.5 | 3 | 80*
CSc1nc(-c2ccccc2)nc(N2CCCC2)c1C(C)=O | 0.8 | 0.9 | -0.7 | 6 | 25
CCOCCCNC(=O)c1ccc(CS(=O)(=O)Cc2ccccc2F)o1 | 1 | 0.9 | 0.32 | 12 | 0
Cc1cc(=O)[nH]c(Nc2c(C)n(C)n(-c3ccccc3)c2=O)n1 | 1.1 | 1.2 | 0.45 | -15 | -14
O=S(=O)(NCCOc1ccc(F)cc1)c1ccc2c(c1)OCCO2 | 2.4* | 0.1 | -0.68 | 91* | -144
CCN(CC)c1ccc(C2NCC(c3ccc([N+](=O)[O-])cc3)O2)cc1 (stereo not given) | . | . | 1.9 | . | .

From PubChem
